Data taken from PubChem BioAssay (NCATS).
Inconclusive results are not listed. A call without a number means that no potency is given here. Calls of active or inactive are those of the source. The call rests on the fitted dose curve; in most records, active means well fitted inhibition curve with a large enough effect; inconclusive means small, poorly fitted or top-dose-only effect; inactive means flat fitted curve, though single readings scatter.

system: NIH3T3; experiment: qHTS assay to identify novel small-molecules to repurpose for Merkel cell carcinoma treatment (AID 1296009); details: MCC and control cell lines, CellTiter-Glo viability, 72 h; at 44.8 µM (top of the series) unless noted; further: nearly all actives have a fitted effect of over 60% in size
Procedure, shortened: (§1)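 Dose-response viability screen; 72 hr exposure at 37 degree celsius; CellTiter-Glo added, 10 min room temperature, luminescence read; RLUs scaled between no-cell and DMSO wells.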

SMILES	outcome
C#Cc1ccc(-c2ccccc2F)cc1	inactive
NS(=O)(=O)c1cc(C(=O)NN2C[C@H]3[C@H]4CCC(C4)[C@H]3C2)ccc1Cl	inactive
Cc1[nH]cnc1-c1ccc(Cl)cc1	inactive
c1ccc2c(c1)CCc1ccccc1N2	inactive
COC(=O)c1cc(S(N)(=O)=O)ccc1OC	inactive
CCOc1ccccc1OCC1CNCCO1 (stereo not drawn)	inactive
O=C(C1CCCCC1)N1CC(=O)N2CCCc3ccccc3C2C1 (stereo not drawn)	inactive
CCn1ccc(NS(=O)(=O)c2ccc(N)cc2)nc1=O	inactive
CSCC[C@H](NC(=O)[C@H](Cc1c[nH]c2ccccc12)NC(=O)CCNC(=O)OC(C)(C)C)C(=O)N[C@@H](CC(=O)O)C(=O)N[C@@H](Cc1ccccc1)C(N)=O	inactive
O=C(O)C(=O)Nc1cccc(-c2nn[nH]n2)c1	inactive
COc1ccc(CCC(C)=O)cc1	inactive
COc1cc(S(N)(=O)=O)cc(C(=O)O)c1OC	inactive

system: UISO; experiment: as above; details: MCC and control cell lines, CellTiter-Glo viability, 72 h; series mostly up to 46 µM
Procedure, shortened: as §1

SMILES	Potency
COCCc1ccccn1	inactive
OC1(c2ccccc2)CCNCC1	inactive
O=C1NC(c2ccccc2)(c2ccccc2)C(=O)N1COP(=O)(O)O	inactive
COC(=O)c1cc(Cl)ccc1OC	inactive
COC(=O)CCCCC(CCSS/C(CCO)=C(\C)N(C=O)Cc1cnc(C)nc1N)SC(C)=O (stereo not drawn)	inactive
COc1ccc2nc(SCc3ncc(C)c(OC)c3C)[nH]c2c1	inactive
Cc1ccc(C(C)OC(=O)C2(C)CCC(C(=O)O)C2(C)C)cc1 (stereo not drawn)	inactive
CN(C)CCN1CCN(c2cccc(Cl)c2)C1=O	inactive
CCOC(=O)C(=O)CCCCCCl	inactive
CCOC(=O)Oc1ccc(CCNC(=O)[C@H](CCSC)NC(C)=O)cc1OC(=O)OCC	inactive
COC(=O)c1cc(Cl)c(NC(C)=O)cc1OC	inactive
CCN1CCN(c2cc(-c3ccc(F)cc3)c3c(n2)CCCCCC3)CC1	inactive
CCCc1ncc(C(=O)O)s1	inactive
Cc1coc2ccccc2c1=O	inactive
O=C1CC2(CCCC2)CC(=O)N1	inactive
COC(=O)/C=C\C(=O)OC	inactive
C#CC(C)(CC)OC(=O)c1ccccc1C(=O)O (stereo not drawn)	inactive
O=C(O)Cn1c(=O)n(Cc2ccc(Br)cc2F)c(=O)c2ccc(Cl)cc21	inactive

SMILES	Potency
CN1CCN(N)CC1	inactive
CC(CC(C#N)(c1ccccc1)C(C)C)N(C)C (stereo not drawn)	inactive
CCOC(=O)CN1CCCC1=O	inactive
CC(C)(C)NCC(O)COc1ccccc1OCC1CCCO1 (stereo not drawn)	inactive
CCN(CC)CC(=O)Oc1ccc(NC(C)=O)cc1	inactive
COC(=O)/C=C(/C)N	inactive
C#Cc1ccc(-c2ccccc2F)cc1	inactive
NS(=O)(=O)c1cc(C(=O)NN2C[C@H]3[C@H]4CCC(C4)[C@H]3C2)ccc1Cl	inactive
Cc1[nH]cnc1-c1ccc(Cl)cc1	inactive
c1ccc2c(c1)CCc1ccccc1N2	inactive
COC(=O)c1cc(S(N)(=O)=O)ccc1OC	inactive
CCOc1ccccc1OCC1CNCCO1 (stereo not drawn)	inactive
O=C(C1CCCCC1)N1CC(=O)N2CCCc3ccccc3C2C1 (stereo not drawn)	inactive
CCn1ccc(NS(=O)(=O)c2ccc(N)cc2)nc1=O	inactive
CSCC[C@H](NC(=O)[C@H](Cc1c[nH]c2ccccc12)NC(=O)CCNC(=O)OC(C)(C)C)C(=O)N[C@@H](CC(=O)O)C(=O)N[C@@H](Cc1ccccc1)C(N)=O	inactive
O=C(O)C(=O)Nc1cccc(-c2nn[nH]n2)c1	inactive
COc1ccc(CCC(C)=O)cc1	inactive
COc1cc(S(N)(=O)=O)cc(C(=O)O)c1OC	inactive
